# Assay results taken from the supplement of paper PMC12282887.
# ± gives the standard deviation of the averaged measurements.
# Columns and labels:
# Assay in all cases: promoter activity interaction Z-score (Lux/OD deviation from empty-vector control); higher = stronger promoter induction by the compound
# [1] = test system: E. coli BW25113 acrABp lux reporter
# In short: (§1)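 OD600 and luminescence of E. coli BW25113 reporter cultures (40 µl LB Lennox, 384-well plates, 37°C) were measured every 30 min for 12 h. Integration ran over 0–8 h for wild type or 1–9 h for deletion strains, and wells with growth below 10% of the median were dropped. The score is the Z-transformed residual of growth-normalised luminescence fitted against a control.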
# [2] = test system: E. coli BW25113 marRABp lux reporter
# In short: as §1
# [3] = test system: E. coli BW25113 micFp lux reporter
# In short: as §1
# [4] = test system: E. coli BW25113 ompFp lux reporter
# In short: as §1
# [5] = test system: E. coli BW25113 robp lux reporter
# In short: as §1
# [6] = test system: E. coli BW25113 soxSp lux reporter
# In short: as §1
# [7] = 8.6 µg/ml, genetic background: wild type
# [8] = 8.6 µg/ml, genetic background: ΔmarA
# [9] = 8.6 µg/ml, genetic background: Δrob
# [10] = 8.6 µg/ml, genetic background: ΔsoxS
# [11] = 17.1 µg/ml, genetic background: wild type
# [12] = 17.1 µg/ml, genetic background: ΔmarA
# [13] = 17.1 µg/ml, genetic background: Δrob
# [14] = 17.1 µg/ml, genetic background: ΔsoxS
# [15] = 34.3 µg/ml, genetic background: wild type
# [16] = 34.3 µg/ml, genetic background: ΔmarA
# [17] = 34.3 µg/ml, genetic background: Δrob
# [18] = 34.3 µg/ml, genetic background: ΔsoxS
# [19] = 68.6 µg/ml, genetic background: wild type
# [20] = 68.6 µg/ml, genetic background: ΔmarA
# [21] = 68.6 µg/ml, genetic background: Δrob
# [22] = 68.6 µg/ml, genetic background: ΔsoxS
smiles,measurement,setting,value
Nc1ccc(C(=O)O)cc1 [4-Aminobenzoic acid],promoter activity interaction Z-score,[1]; [7],-0.327 ± 0.11
same,promoter activity interaction Z-score,[1]; [8],-0.528 ± 0.3
same,promoter activity interaction Z-score,[1]; [9],0.0646 ± 0.18
same,promoter activity interaction Z-score,[1]; [10],0.357 ± 0.28
same,promoter activity interaction Z-score,[1]; [11],0.051 ± 0.24
same,promoter activity interaction Z-score,[1]; [12],-0.48 ± 0.058
same,promoter activity interaction Z-score,[1]; [13],0.185 ± 0.16
same,promoter activity interaction Z-score,[1]; [14],0.299 ± 0.26
same,promoter activity interaction Z-score,[1]; [15],-0.112 ± 0.046
same,promoter activity interaction Z-score,[1]; [16],-0.447 ± 1.1
same,promoter activity interaction Z-score,[1]; [17],-0.379 ± 0.054
same,promoter activity interaction Z-score,[1]; [18],0.511 ± 1.2
same,promoter activity interaction Z-score,[1]; [19],0.119 ± 0.39
same,promoter activity interaction Z-score,[1]; [20],1.54 ± 0.67
same,promoter activity interaction Z-score,[1]; [21],1.31 ± 0.45
same,promoter activity interaction Z-score,[1]; [22],1.66 ± 1.3
same,promoter activity interaction Z-score,[2]; [7],0.0884 ± 0.35
same,promoter activity interaction Z-score,[2]; [8],0.463 ± 0.36
same,promoter activity interaction Z-score,[2]; [9],0.185 ± 0.28
same,promoter activity interaction Z-score,[2]; [10],0.0813 ± 0.12
same,promoter activity interaction Z-score,[2]; [11],0.277 ± 0.097
same,promoter activity interaction Z-score,[2]; [12],0.444 ± 0.14
same,promoter activity interaction Z-score,[2]; [13],0.444 ± 0.27
same,promoter activity interaction Z-score,[2]; [14],-0.00694 ± 0.024
same,promoter activity interaction Z-score,[2]; [15],0.29 ± 0.32
same,promoter activity interaction Z-score,[2]; [16],-0.226 ± 0.0094
same,promoter activity interaction Z-score,[2]; [17],-0.189 ± 0.33
same,promoter activity interaction Z-score,[2]; [18],0.117 ± 0.0092
same,promoter activity interaction Z-score,[2]; [19],0.174 ± 0.024
same,promoter activity interaction Z-score,[2]; [20],1.1 ± 0.03
same,promoter activity interaction Z-score,[2]; [21],0.919 ± 0.45
same,promoter activity interaction Z-score,[2]; [22],0.753 ± 0.38
same,promoter activity interaction Z-score,[3]; [7],0.00335 ± 0.11
same,promoter activity interaction Z-score,[3]; [8],0.0686 ± 0.11
same,promoter activity interaction Z-score,[3]; [9],0.0394 ± 0.14
same,promoter activity interaction Z-score,[3]; [10],0.675 ± 0.52
same,promoter activity interaction Z-score,[3]; [11],0.408 ± 0.1
same,promoter activity interaction Z-score,[3]; [12],0.209 ± 0.16
same,promoter activity interaction Z-score,[3]; [13],0.289 ± 0.15
same,promoter activity interaction Z-score,[3]; [14],0.578 ± 0.075
same,promoter activity interaction Z-score,[3]; [15],0.901 ± 0.57
same,promoter activity interaction Z-score,[3]; [16],0.213 ± 0.23
same,promoter activity interaction Z-score,[3]; [17],0.391 ± 0.17
same,promoter activity interaction Z-score,[3]; [18],1.38 ± 0.55
same,promoter activity interaction Z-score,[3]; [19],1.16 ± 0.52
same,promoter activity interaction Z-score,[3]; [20],0.44 ± 0.26
same,promoter activity interaction Z-score,[3]; [21],1.42 ± 0.091
same,promoter activity interaction Z-score,[3]; [22],1.7 ± 0.14
same,promoter activity interaction Z-score,[4]; [7],-0.317 ± 0.4
same,promoter activity interaction Z-score,[4]; [8],0.283 ± 0.085
same,promoter activity interaction Z-score,[4]; [9],0.0614 ± 0.37
same,promoter activity interaction Z-score,[4]; [10],0.333 ± 0.36
same,promoter activity interaction Z-score,[4]; [11],0.0303 ± 0.3
same,promoter activity interaction Z-score,[4]; [12],0.284 ± 0.18
same,promoter activity interaction Z-score,[4]; [13],0.709 ± 0.41
same,promoter activity interaction Z-score,[4]; [14],0.198 ± 0.39
same,promoter activity interaction Z-score,[4]; [15],-0.722 ± 0.31
same,promoter activity interaction Z-score,[4]; [16],-0.0385 ± 0.32
same,promoter activity interaction Z-score,[4]; [17],-1.06 ± 0.97
same,promoter activity interaction Z-score,[4]; [18],0.199 ± 1.1
same,promoter activity interaction Z-score,[4]; [19],-0.481 ± 0.17
same,promoter activity interaction Z-score,[4]; [20],1.24 ± 0.08
same,promoter activity interaction Z-score,[4]; [21],1.09 ± 0.2
same,promoter activity interaction Z-score,[4]; [22],0.488 ± 0.83
same,promoter activity interaction Z-score,[5]; [7],0.134 ± 0.3
same,promoter activity interaction Z-score,[5]; [8],0.171 ± 0.2
same,promoter activity interaction Z-score,[5]; [9],0.341 ± 0.11
same,promoter activity interaction Z-score,[5]; [10],0.571 ± 0.73
same,promoter activity interaction Z-score,[5]; [11],0.745 ± 0.54
same,promoter activity interaction Z-score,[5]; [12],1.04 ± 0.39
same,promoter activity interaction Z-score,[5]; [13],0.56 ± 0.27
same,promoter activity interaction Z-score,[5]; [14],0.303 ± 0.42
same,promoter activity interaction Z-score,[5]; [15],0.118 ± 0.27
same,promoter activity interaction Z-score,[5]; [16],0.355 ± 0.34
same,promoter activity interaction Z-score,[5]; [17],-0.251 ± 0.88
same,promoter activity interaction Z-score,[5]; [18],-0.337 ± 0.84
same,promoter activity interaction Z-score,[5]; [19],0.598 ± 0.44
same,promoter activity interaction Z-score,[5]; [20],1.92 ± 1.2
same,promoter activity interaction Z-score,[5]; [21],2.53 ± 2.5
same,promoter activity interaction Z-score,[5]; [22],2.68 ± 1.7
same,promoter activity interaction Z-score,[6]; [7],0.154 ± 0.019
same,promoter activity interaction Z-score,[6]; [8],0.4615 ± 0.00081
same,promoter activity interaction Z-score,[6]; [9],0.443 ± 0.19
same,promoter activity interaction Z-score,[6]; [10],0.4 ± 0.53
same,promoter activity interaction Z-score,[6]; [11],0.18 ± 0.23
same,promoter activity interaction Z-score,[6]; [12],0.618 ± 0.11
same,promoter activity interaction Z-score,[6]; [13],0.555 ± 0.098
same,promoter activity interaction Z-score,[6]; [14],0.287 ± 0.083
same,promoter activity interaction Z-score,[6]; [15],0.259 ± 0.017
same,promoter activity interaction Z-score,[6]; [16],0.436 ± 0.14
